Laboratory results as given in PubChem BioAssay (NCATS).
Records with an inconclusive call do not appear. Where a call stands in place of a potency, no number is given. Activity calls are given as the source filed them. Calls come from the whole dose curve; as a rule, active = well fitted cell-killing curve with a large enough effect; inconclusive = small, poorly fitted or top-dose-only effect; inactive = flat fitted curve, though single readings scatter.

Experiment: Cell Viability - H-4-II-E (AID 543); note: nearly all actives have a fitted effect of over 35% in size
Conditions: H-4-II-E rat hepatoma viability; series mostly up to 92.2 µM
Description: NIH Chemical Genomics Center [NCGC]
NIH Molecular Libraries Screening Centers Network [MLSCN]
National Institutes of Environmental Health Sciences [NIEHS]
National Toxicology Program [NTP]
We have developed a 1536-well cell-based assay for quantitative high throughput screening (qHTS) against a number of cell lines to determine in vitro cytotoxicity of small molecules. This particular assay uses the H-4-II-E cell line which is derived from rat hepatoma.
NCGC Assay Protocol Summary:
The CellTiter-Glo luminescent cell viability assay (Promega) is a homogeneous method to measure the number of viable cells in culture. The end point readout of this assay is based on quantitation of intracellular ATP, an indicator of metabolic activity, using the luciferase reaction. Luciferase catalyzes the oxidation of beetle Luciferin to oxyluciferin and light in the presence of ATP. The luminescent signal is proportional to amount of ATP present.
Using the CellTiter-Glo luminescent cell viability assay, the amount of cellular ATP was measured in the H-4-II-E cell line with complete culture medium following compound treatment for 40 hours. The assay was performed in opaque white Kalypsys 1536-well plates. In the screen, tamoxifen and doxorubicin were used as positive controls. Library compounds were measured for their ability to cause acute toxicity in the cell line, as reflected by a decrease in intracellular ATP levels, in a concentration-dependent manner. […] AC50 values were determined from concentration-response data modeled with the standard Hill equation.
qHTS protocol fo CellTiter Glo H-4-II-E cellular assay
[Step] [Parameter] [Value] [Description]
1. Reagent; 5 uL; 1500 H-4-II-E cells/well
2. Time; 5 hr; 37 °C incubation
4. Controls; 23 nL; Tamoxifen 0.34 uM to 100 uM & Doxorubicin 0.02 nM to 100 uM
5. Time; 40 hr; 37 °C incubation
6. Reagent; 5 uL; CellTiter Glo reagent
7. Time; 20 min; Room Temperature
8. Detection; Luminescence; Viewlux plate reader
Keywords: cell viability, cytotoxicity, H-4-II-E cell line, luminescence, NTPHTS, NTPHTS_NCGC, NIEHS, EPA, DSSTox, MLSMR, MLSCN, NIH Roadmap, qHTS, NCGC
Potency is the fitted concentration of half-maximal effect.

Compound	Potency
CCNCC	inactive
COc1ccccc1N	inactive
CC(C)Br	inactive
CNC(=O)O/N=C/C(C)(C)S(C)=O (stereo not given)	inactive
Cl/C=C/Cl	inactive
C=CCc1cc(OC)c2c(c1)OCO2	inactive
N#CCc1ccccc1	inactive
O=[N+]([O-])c1cccc2c([N+](=O)[O-])cccc12	inactive
Nc1ncc([N+](=O)[O-])s1	inactive
CC12CC1(C)C(=O)N(c1cc(Cl)cc(Cl)c1)C2=O (stereo not given)	inactive
Oc1ccc(Cl)c(Cl)c1	inactive
CC(C)[C@]12CC(=O)[C@H](C)[C@H]1C2	inactive
Oc1cccc(Cl)c1	inactive
C=CC#N	inactive
Nc1cc(Cl)cc(C(=O)O)c1Cl	inactive
C=CC(=O)OCCN(C)C	inactive
c1ccc(C2CO2)cc1 (stereo not given)	inactive
Cl/C=C\Cl	inactive
CN=C=O	inactive
O=[N+]([O-])c1ccc(Cl)cc1	inactive

Compound	Potency
ClCC(Cl)Cl	inactive
S=c1[nH]c2ccccc2[nH]1	inactive
CCC[N+](=O)[O-]	inactive
ClCCOCOCCCl	inactive
CC(C)C#N	inactive
CCOS(C)(=O)=O	inactive
c1ccc(P(c2ccccc2)c2ccccc2)cc1	inactive
Nc1ccc(-c2ccccc2)cc1	inactive
CCCCOC(C)=O	inactive
Nc1cccc2ccccc12	inactive
O=[N+]([O-])/C=C/c1ccccc1	5.01 µM (active)
Nc1ccc2ccccc2c1	inactive
C=CCBr	inactive
CCCCOCC1CO1 (stereo not given)	inactive
O=[N+]([O-])c1cccc(O)c1	inactive
C=C(Cl)CCl	inactive
Clc1ccc(C(Cl)(Cl)Cl)cc1Cl	inactive
Cc1ccc2c(C)cccc2c1	inactive
O=C(O)C(Cl)(Cl)Br	inactive
CC(C)(C)C(O)(CCc1ccc(Cl)cc1)Cn1cncn1 (stereo not given)	inactive
